HT1080 IDH1KD tx: qHTS for induction of synthetic lethality in tumor cells producing 2HG: qHTS for the HT-1080-IDH1KD cell line | HT-1080 IDH1 knockdown viability, ATP luminescence, 48 h | Potency, µM (top dose mostly 46.1 µM), actives largely listed as cytotoxic | 360,000 tested, 2% active | AID 686971, 2013
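In this qHTS, HT-1080 cells depleted of IDH1 are exposed for 48 h at 37 °C to compound titrations. Toxicity is scored from CellTiter-Glo luminescence, with DMSO as full viability and medium alone as none.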
uPA generation: qHTS for Inhibitors of Cell Surface uPA Generation. cell surface uPA generation assay, qHTS. Potency, µM (doses to about 38.3 µM), hits mostly inhibitors. 330,000 tested, 0.31% active. AID 540303, 2011; active means well fitted inhibition curve with a large enough effect; inconclusive means small, poorly fitted or top-dose-only effect; inactive means no such curve, though single readings can be large or run the other way; tested in mouse RAW 264.7 cells; further: nearly all actives have a fitted effect of over 55% in size
TDP1 cell CPT: qHTS for Inhibitors of human tyrosyl-DNA phosphodiesterase 1 (TDP1): qHTS in cells in presence of CPT | chicken DT40 Tdp1-/-;hTDP1 cells + 20 nM CPT, ATP luminescence, 48 h | 420,000 tested, 12% active | Potency, µM (top dose mostly 46.2 µM), actives largely listed as inhibitors; further: nearly all actives have a fitted effect of over 55% in size
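Chicken DT40 Tdp1-/- cells stably complemented with human TDP1 were seeded at 400 cells/well in medium containing 20 nM camptothecin, exposed to pin-transferred compounds, and grown at 37 °C for at least 48 hr. Viability was read as ATP luminescence.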
TDP1 cell noCPT: qHTS for Inhibitors of human tyrosyl-DNA phosphodiesterase 1 (TDP1): qHTS in cells in absence of CPT; DT40 Tdp1-/- hTDP1 cells, no CPT, ATP luminescence, 48 h; Potency, µM (doses to about 46.2 µM), actives largely listed as inhibitors; 420,000 tested, 15% active; AID 686978, 2013; further: nearly all actives have a fitted effect of over 55% in size
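Camptothecin absent (DMSO only). Human TDP1-complemented DT40 knockout cells, 400 cells/well, 37 °C for minimum 48 hr; ATP measured via CellTiter-Glo, 30 min dark incubation, luminescence.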
HT1080-NT tox: qHTS for induction of synthetic lethality in tumor cells producing 2HG: qHTS for the HT-1080-NT fibrosarcoma cell line | HT-1080-NT fibrosarcoma viability, CellTiter-Glo ATP luminescence, 48 h | Potency, µM (series often up to 46.1 µM), usual class: cytotoxic | 360,000 tested, 1.6% active | AID 686970, 2013;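 further: NT is the 2HG producing partner of a matched IDH1 knockdown line; nearly all actives have a fitted effect of over 55% in size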
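Luminescent CellTiter-Glo readout after 48 hours of compound exposure at 37 degrees C defined viability of HT-1080-NT cells. Activity was normalized to DMSO wells and cell-free media wells; concentration-response curves were fitted and assigned curve classes.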
IL1B secr inh: qHTS for Inhibitors of Inflammasome Signaling: IL-1-beta AlphaLISA Primary Screen; THP-1 LPS/ATP IL-1B secretion, AlphaLISA, 16 h; active compounds read low; activity change, % at 57.5 µM; 360,000 tested, 4.7% active; AID 743279, 2014; in the data active means activity change below about -50%; inconclusive means mostly about -30% to -49%
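THP-1 cells pretreated 1 hr with compounds (up to 57.5 uM final), then stimulated with LPS (250 ng/mL final) plus ATP (1.25 mM final); secreted IL-1B measured by AlphaLISA after 16 hr, decreased signal indicating inhibition.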
Large screens that a line does not name were inactive. A selection: hits, their analogues and other compounds. The true share with any hit is near 19%. Unless noted, the call rests on the fitted dose curve; in most records, active means well fitted curve in the direction sought with a large enough effect; inconclusive means small, poorly fitted or top-dose-only effect, or another doubt; inactive means no such curve, though single readings can be large; an effect the other way counts as inactive or inconclusive.

Cc1ccc(Nc2nc(CSc3nnc(-c4ccc(F)cc4)n3C)cs2)cc1	TDP1 cell CPT 15µM, TDP1 cell noCPT inconclusive
COC(=O)c1ccccc1NC(=O)c1ccc(COc2cc(C)cc(C)c2)o1	TDP1 cell CPT inconclusive, TDP1 cell noCPT 23µM
CCOc1ccc(S(=O)(=O)Nc2cccc(C(=O)NCC(c3ccccc3)N(C)C)c2)cc1 (configuration not stated)	TDP1 cell CPT 23µM, TDP1 cell noCPT 18µM
Cc1ccc(S(=O)(=O)N2CCC(C(=O)OCCOc3ccccc3)CC2)cc1C	TDP1 cell noCPT 0.18µM
Cc1cc(C(=O)CN2C(=O)C(=O)N(Cc3ccccc3)C2=O)c(C)n1Cc1ccccc1	TDP1 cell CPT inconclusive, TDP1 cell noCPT inconclusive
CC(C)(C)C1CCc2c(sc(NC(=O)c3cccc(Cl)c3)c2C(=O)NCc2ccco2)C1 (configuration not stated)	none (no result: HT1080 IDH1KD tx, uPA generation, HT1080-NT tox, IL1B secr inh)
O=C(CSc1nnc(-c2ccccc2F)n1CCc1ccccc1)Nc1ccc2[nH]c(=O)[nH]c2c1	none
COc1cc(OC)c2ccc(=O)oc2c1C(CC(=O)N1CCCC1)c1ccc2c(c1)OCO2 (configuration not stated)	TDP1 cell CPT inconclusive, TDP1 cell noCPT inconclusive
c1ccc2c(c1)Nc1cc3ccccc3cc1O2	TDP1 cell noCPT inconclusive
COc1cccc(C(=O)NCCS(=O)(=O)N2CCN(c3ccccc3)CC2)c1OC	none (no result: uPA generation)
COc1ccc(S(=O)(=O)N2CCOCC2)cc1NC(=O)COc1ccc(C)cc1	TDP1 cell CPT inconclusive, TDP1 cell noCPT inconclusive, IL1B secr inh -51
CCCS(=O)(=O)NC(=O)C1(C)CCN(C(=O)c2cc(C)nn2C(C)(C)C)C1 (configuration not stated)	none (no result: uPA generation)
COC(=O)c1ccc(Cl)cc1NC(=O)N1CCCn2nc(C)cc21	none (no result: HT1080 IDH1KD tx, uPA generation, HT1080-NT tox, IL1B secr inh)
CSCCC1NC2(C(=O)Nc3c(C)cc(Cl)cc32)[C@@H]2C(=O)N(C3CCCC3)C(=O)[C@H]12 (some centres not stated)	TDP1 cell CPT inconclusive, TDP1 cell noCPT 21µM
CCc1cccc(NC(=O)C2CCCN2S(=O)(=O)c2ccc3c(c2)CC(C)N3C(C)=O)c1 (configuration not stated)	TDP1 cell CPT inconclusive, TDP1 cell noCPT 12µM
CC(C)CC1NC(=O)c2cc3ccccc3cc2-n2c1nc1ccc(F)cc1c2=O (configuration not stated)	TDP1 cell CPT 23.1µM, TDP1 cell noCPT 23.1µM (no result: uPA generation)
COc1ccc(N2CCN(C(=S)NCCc3ccccc3)CC2)cc1	TDP1 cell CPT inconclusive, TDP1 cell noCPT inconclusive
CN(Cc1ccccc1)c1ncnc2c1nnn2C	none (no result: HT1080 IDH1KD tx, uPA generation, HT1080-NT tox, IL1B secr inh)
Cc1ccc(S(=O)(=O)N2C[C@H]3N(C(=O)OC(C)C)N(C(=O)OC(C)C)C[C@H](OC(=O)Nc4c(C)noc4C)[C@@]3(O)C2)cc1	TDP1 cell CPT inconclusive, TDP1 cell noCPT inconclusive, IL1B secr inh -51 (no result: uPA generation)
CCn1c(=O)cc(OCC(=O)N2CCN(C(=O)c3ccco3)CC2)c2ccccc21	TDP1 cell CPT inconclusive
Fc1ccccc1CNc1ccc(Cl)cc1	none
CCN1C(=O)N[C@@H](CCc2ccccc2)[C@@H](C(=O)OC)[C@H]1C	none
O=S(=O)(NCc1cn2ccsc2n1)c1ccc2c(c1)OCCO2	TDP1 cell CPT inconclusive, TDP1 cell noCPT 23µM
COCCn1c(=O)cnc2cnc(N3CCN(C)CC3)nc21	TDP1 cell CPT 23µM (no result: HT1080 IDH1KD tx, uPA generation, HT1080-NT tox, IL1B secr inh)
O=S(=O)(NCc1cn2ccsc2n1)c1cccs1	none
COc1ccc(-c2c(C#N)sc(C(N)=O)c2-c2ccc(OC)cc2)cc1	TDP1 cell CPT inconclusive, TDP1 cell noCPT 10µM
